Most compounds without a hit are left out; they make up all but 6.5% or so of the library.
Giardia killer: Giardia lamblia killing; activity change, % at 7.66 µM, hits read low; 0.15% of 340,000 active; Giardia lamblia trophozoite viability; in the data active = activity change below about -80%; inconclusive = between about -30% and that limit;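 note: parasites exposed to compound for two days anaerobically before the ATP read; % is set by controls: 0 for no effect and ±100 for the full control effect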
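Trophozoite viability was measured as ATP-dependent luminescence, read 15-30 min after reagent addition. Before that, parasites at 100 cells/well were exposed to compounds for 48 h, anaerobically, at 37 deg C.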
TGFb SMAD3 inh: blocks TGF-b signaling; HepG2 CAGA-GFP TGF-b/SMAD3 reporter, GFP fluorescence, 18 h; TGF-beta stimulated, 500 pg/mL final; 1.2% of 410,000 active; Potency, µM (highest dose often 46.1 µM), without a hit: top-dose activity, negative = inhibition, actives largely listed as inhibitors; note: potency is the fitted concentration of half-maximal effect; % is set by controls: 0 for no effect and ±100 for the full control effect; nearly all actives have a fitted effect of over 65% in size
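Per well, imaged GFP fluorescence of HEPG2 CAGA-GFP cells gives the signal; cells get compound, then TGF-beta (500 pg/mL final), 18 h at 37 degrees C; %Activity versus -TGF-beta and +DMSO controls.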
HT1080-NT tox: kills 2HG-producing HT-1080-NT fibrosarcoma cells. HT-1080-NT fibrosarcoma viability, CellTiter-Glo ATP luminescence, 48 h. AID 686970. Potency, µM (series often up to 46.1 µM), for the others: at the top dose activity, negative = less viability, hits mostly cytotoxic. 1.6% of 360,000 active;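 note: NT is the 2HG producing partner of a matched IDH1 knockdown line; potency is the fitted concentration of half-maximal effect; 0% = DMSO-treated cells and -100% = media-only wells without cells; nearly all actives have a fitted effect of over 55% in size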
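HT-1080-NT; 750 cells/well; 5% FBS RPMI; 48 h compound, 37 degrees C; CellTiter-Glo luminescence; curve fitting and curve-class assignment.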
IL1B secr inh: inhibitors of inflammasome signaling (IL-1 beta secretion); activity change, % at 57.5 µM; THP-1 LPS/ATP IL-1B secretion, AlphaLISA, 16 h; active compounds read low; 4.7% of 360,000 active; in the data active = activity change below about -50%; inconclusive = mostly about -30% to -49%; note: % is set by controls: 0 for no effect and ±100 for the full control effect
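Secreted IL-1B measured by AlphaLISA bead assay after 16 h compound exposure of THP-1 cells; compounds (final up to 57.5 uM) added 1 h before LPS (250 ng/mL) and ATP (1.25 mM) stimulation; lower signal means less secretion.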
HepG2 tox: counter-screen for TGF-b inhibitors: cytotoxicity in HepG2 cells; AID 588856; 0.76% of 410,000 active; HepG2 CAGA-GFP viability, ATP luminescence, 18 h; Potency, µM (highest dose often 46.1 µM), inactives show top-dose activity change, negative = cytotoxicity, usual class: cytotoxic; note: potency is the fitted concentration of half-maximal effect
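CellTiter-Glo luminescence gave cytotoxicity after 18 hours at 37 degrees C. The cells were HepG2 CAGA-GFP in 1% FBS DMEM, stimulated with 500 pg/mL TGF-beta after compound addition. %Activity was normalised to no-cell wells (complete cell-killing) and DMSO (no toxicity), and curves were fitted and classified.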
HT1080 IDH1KD tx: kills HT-1080 cells with IDH1 knockdown; HT-1080 IDH1 knockdown viability, ATP luminescence, 48 h; Potency, µM (top dose mostly 46.1 µM), for the others: top-dose activity, negative = toxicity, hits mostly cytotoxic; 2% of 360,000 active;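 note: potency is the fitted concentration of half-maximal effect; 0% = DMSO wells and -100% = cell-free medium wells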
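After a 2 h attachment period, IDH1KD HT-1080 cells took pin-transferred compound for 48 h at 37 °C; ATP-based luminescence after 10 min room-temperature reagent incubation reported viability.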
Numbers without * were called inactive; ? = inconclusive; . = not tested or not shown; [ ] = dose if it differs, or a comment. Unless noted, calls come from the whole dose curve; as a rule, active = well fitted curve in the direction sought with a large enough effect; inconclusive = small, poorly fitted or top-dose-only effect, or another doubt; inactive = no such curve, though single readings can be large; an effect the other way counts as inactive or inconclusive.

SMILES	Giardia killer	TGFb SMAD3 inh	HT1080-NT tox	IL1B secr inh	HepG2 tox	HT1080 IDH1KD tx
NCCCC[C@H]1NC(=O)[C@H](CCC(=O)O)NC(=O)c2cc([N+](=O)[O-])cc(I)c2OCC[C@@H](C(N)=O)NC1=O	21	-27%	-1%	-2	0%	2%
O=c1[nH]cnc2c1c(-c1ccccc1)cn2-c1cccc(Cl)c1	-19	?	-7%	-7	-34%	-1%
CCN1CCC(NCCc2ccc(F)cc2)CC1	-5	-22%	-19%	-54*	-36%	-12%
CCOC(=O)Cn1nc(NC(=O)c2ccc(C(=O)OC)cc2)cc1C	8	-10%	-18%	-96*	1%	-26%
O=C(C1CCCN(S(=O)(=O)c2cccc3nonc23)C1)N1CCN(c2cccc(Cl)c2)CC1 (stereo unspecified)	1	?	-1%	-53*	-43%	5%
O=[N+]([O-])c1ccc(N=Cc2ccc(Br)c([N+](=O)[O-])c2)cc1	1	-20%	?	-99*	-11%	-14%
Cc1cc(-c2ccccc2C(=O)Nc2ccccc2O)on1	0	-19%	-4%	20	10%	0%
CCOC(=O)C1(Cc2cccc(OC)c2)CCN(C/C=C/c2ccccc2)CC1	-16	?	-13%	-92*	-45%	-28%
Cc1ccc(-c2nc3ccc(C)cn3c2Cc2cccc(F)c2)cc1	.	.	?	-24	.	?
O=C(CSc1nnc(Cc2ccccc2)o1)N1CCc2ccccc21	5	?	-8%	32	6%	-23%
Cc1cc(Nc2ccccc2C)c2cccc(C)c2n1	.	-39%	.	.	-33%	.
CC(C)Oc1ccc(F)cc1-c1cc(C(=O)Nc2ccc(C(C)(C)C)cc2)[nH]n1	.	?	23µM*	15	-79%	18µM*
Cc1ccc(-c2csc(C(O)c3ccc(F)c(F)c3)n2)cc1C (stereo unspecified)	.	?	?	-2	-60%	21µM*
Cc1c(C(=O)NCc2cccnc2)oc2ccc(S(=O)(=O)N3CCCCCC3)cc12	-8	5%	-17%	20	-16%	-12%
CCOc1ccc(CNn2nnnc2N)cc1	-27	3%	10%	11	1%	0%
CCc1ccc(N2CC(O)(c3cccs3)[N+]3=C2SCCC3)cc1 (stereo unspecified)	16	-1%	-22%	-153*	-15%	?
Cc1ccc(Cc2c(-c3ccc(C#N)cc3)nc3ccc(Br)cn23)cc1	.	-1%	-14%	-9	-19%	-5%
Oc1ccc(C[C@H]2CNCCN2CCC23CC4CC(CC(C4)C2)C3)cc1	-12	?	16µM*	?	-92%	?
C/C(=N\NC(=S)Nc1ccc(F)cc1)c1ccc2c(c1)OCCO2	-6	-30%	?	-58*	-75%	?
Cc1cccc2c1-c1sc(C(=O)NCCCN3CCN(c4cccc(Cl)c4)CC3)cc1CO2	.	13µM*	.	.	-86%	.
COc1ccc2c(c1)CC/C(=C\Nc1ccc3c(c1)OCO3)C2=O	-14	1%	?	-87*	-33%	5%[9.24 µM]
CC(=O)c1cccc(NC(=O)c2ccc(-c3ccccc3[N+](=O)[O-])o2)c1	-10	3%	3%	?	-13%	1%
CCCOc1ccc(NC(=O)CC2C(=O)N(CC)C(=S)N2Cc2cccs2)cc1 (stereo unspecified)	8	?	?	-4	-26%	20µM*
Cc1cc(C)nc(NS(=O)(=O)c2ccc(N3C(=O)C4CC=C(Cl)CC4C3=O)cc2)n1 (stereo unspecified)	-12	?	3%	-28	0%	9%
Cc1ccc(S(=O)(=O)Nc2ccc3c(c2)CC(=O)N([C@H](C)CO)C[C@@H](C)[C@H](CN(C)Cc2ccc(-c4ccccc4)cc2)O3)cc1	-13	11µM*	?	-26	-93%	?
SMILES	Giardia killer	TGFb SMAD3 inh	HT1080-NT tox	IL1B secr inh	HepG2 tox	HT1080 IDH1KD tx
N#CC1=C(N)NC(SCC(=O)c2ccccc2)=C(C#N)C12CCCC2	15	-8%	0%	-13	-8%	-1%
CCOc1ccc(CSC(=N)N)cc1	0	-4%	-7%	22	-3%	-1%
CCCOc1ccc2[nH]cc(C(=O)O)c(=O)c2c1	20	0%	10%	18	12%	14%
O=C(c1cccs1)N1CCN=C1SCc1cccnc1	-1	1%	10%	-78*	-6%	-2%
CN(C)CCCNC(=O)/C(=C\C=C\c1ccccc1)NC(=O)c1ccc([N+](=O)[O-])cc1	-3	-3%	-7%	-57*	16%	?
O=C1CCN(C(=O)c2cccs2)c2ccccc21	15	-3%	-1%	28	-7%	0%
COCC(=O)N1CCC(Oc2ccc(C(=O)N3CCSCC3)cc2)CC1	?	-5%	-7%	19	-21%	-5%
CCOC(=O)c1c(CN(C)C)n(-c2ccccc2)c2cc(Br)c(OC)cc12	15	?	?	-8	-6%	?
CCOC(=O)c1[nH]c(C)c(C(=O)Nc2cc(Cl)ccc2C)c1C	11	4%	0.32µM*	49	1%	0.089µM*
CCCOc1cccc(C(=O)NC(=S)Nc2cccc(C(F)(F)F)c2)c1	3	-30%	?	-57*	-43%	15%[9.24 µM]
CC(=O)Nc1ccc(N2C(C(C)=O)=NN(c3ccccc3)C2c2cccs2)cc1 (stereo unspecified)	-5	2%	-6%	-2	-13%	?
C/C(=N/NC(=O)c1ccc(-c2ccccc2)cc1)c1cc(O)cc(O)c1	-12	0%	?	?	-21%	?
C=CCNC(=O)C(C#N)c1nc2ccccc2nc1N1CCN(Cc2ccccc2)CC1 (stereo unspecified)	20	25%	8%	9	-10%	13%
Cc1cc(C(=O)OCC(=O)Nc2ccc(F)cc2F)c(C)o1	-11	-6%	3%	-55*	5%	2%
Fc1ccc(/C=C/c2nccc3ccccc23)cc1	.	-9%	.	.	-23%	.
COc1cc2c3c(c1)C(C)=CC(C)(C)N3C(=O)C2=O	-20	?	10µM*	0	3%	3.3µM*
CCOC(=O)c1c(NC(=O)COC(=O)/C=C/c2ccco2)sc2c1CC(C)(C)NC2(C)C	-20	?	2%	-68*	-39%	-4%
Cc1ccc(S(=O)(=O)N2CCN(CC(=O)NC3CCCc4ccccc43)CC2)c(C)c1 (stereo unspecified)	-11	-25%	-23%	?	-1%	-19%
CC(C)C(=O)NCCc1nc2ccccc2n1CCCOc1ccc(Cl)cc1	3	-8%	-6%	?	-15%	-27%
CCOC(=O)C1=C(C)Nc2ncnn2C1c1cc(OC)ccc1OC (stereo unspecified)	7	17%	10%	10	1%	1%

Screening results as filed in PubChem BioAssay.
